Activity calls are given as the source filed them. The calls were made as follows: active = hit-call score of the fitted dose curve at least 0.9, where 1 is the maximum; inactive = score below 0.9.

A word on the AC50: it is the concentration at which the activity in the assay is half-maximal.

Read-out in one experiment: solute carrier (SLCO1B1), SLCO1B1 (gene 10599)
The experiment can be described thus: LTEA_HepaRG_SLCO1B1: Life Technologies and Expression Analysis (LTEA) Assay for solute carrier (SLCO1B1) using HepaRG (AID 2283530). The note with it: mRNA level, 48 h; actives raise or lower the signal. A digest of the protocol:
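Differentiated human HepaRG cells, plated 48 h, switched to serum-free induction medium and exposed in duplicate for 48 h to 8 half-log concentrations (top 100 uM) in 0.5% DMSO. SLCO1B1 mRNA by TaqMan qRT-PCR, normalized to ACTB/GAPDH/POLR2A.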
Regarding `Clc1ccc(C(Cl)(Cl)Cl)cc1`, the outcome was inactive.

With `CCCCCCCCCc1ccc(O)cc1`, the call was inactive.

Turning to `NS(=O)(=O)C(F)(F)C(F)(F)C(F)(F)C(F)(F)C(F)(F)C(F)(F)C(F)(F)C(F)(F)F`, the AC50 was 9.33 µM (active).

With `CC(C)(O)C(=O)Nc1ccc([N+](=O)[O-])c(C(F)(F)F)c1`, the half-maximal activity concentration (AC50) is 0.0191 µM (active).

`O=C(O)C(F)(F)C(F)(F)C(F)(F)C(F)(F)C(F)(F)F`: the concentration at half-maximal activity (AC50) was 9.92 µM (active).

With `O=S(=O)(O)C(F)(F)C(F)(F)C(F)(F)C(F)(F)F`, the outcome was inactive.

On to `ClC1=C(Cl)[C@]2(Cl)[C@@H]3[C@H]4C[C@H]([C@@H]5O[C@H]45)[C@@H]3[C@@]1(Cl)C2(Cl)Cl`, for which the AC50 is 13.8 µM (active).

Turning to `Cc1cc2c3c(c1)C(c1ccccc1)=N[C@@H](NC(=O)c1ccncc1)C(=O)N3CC2`, the compound was classed as inactive.

`N#Cc1ccc(N(CC(N)=O)CC(F)(F)F)cc1C(F)(F)F`: the outcome was inactive.

Regarding `Cc1ccc(O)c(C)c1`, the compound was called inactive.

On to `CCCN(CCC)N=O`, for which the compound was classed as inactive.

`CN(C)c1nc(=O)n(C2CCCCC2)c(=O)n1C`: the outcome was inactive.

Regarding `CCCCCCOC(=O)c1ccccc1C(=O)OCCCCCC`, the call was inactive.

As for `O=C(O)C(F)(F)C(F)(F)C(F)(F)C(F)(F)C(F)(F)C(F)(F)C(F)(F)C(F)(F)C(F)(F)F`, the AC50 was 61.8 µM (active).

In the case of `CO/C=C(/C(=O)OC)c1ccccc1COc1cccc(C(F)(F)F)n1`, the AC50 is 8.29 µM (active).

Turning to `O=NN(c1ccccc1)c1ccccc1`, the compound was classed as inactive.

As to `CCC(C)(CC)c1cc(NC(=O)c2c(OC)cccc2OC)on1`, the call was inactive.

As for `CC#Cc1cc(C)nc(Nc2ccccc2)n1`, the AC50 was 29.2 µM (active).

With `C[C@]12CCC(=O)C=C1CC[C@@H]1[C@@H]2CC[C@@]2(C)[C@H]1CC[C@]2(C)O`, the compound was called inactive.

On to `ClC1=C(Cl)[C@]2(Cl)[C@@H]3[C@@H]4C[C@@H]([C@H]5O[C@@H]45)[C@@H]3[C@@]1(Cl)C2(Cl)Cl`, for which the compound was classed as inactive.

In the case of `CCOP(=S)(OCC)SCSC(C)(C)C`, the compound was called inactive.

Consider `CCC(=O)O[C@H]1CC[C@H]2[C@@H]3CCC4=CC(=O)CC[C@]4(C)[C@H]3CC[C@]12C`, for which the AC50 is 12.6 µM (active).

Turning to `CC(c1ccc(O)cc1)(c1ccc(O)cc1)c1ccc(O)cc1`, the result was inactive.

As for `CCNc1nc(NC(C)C)nc(SC)n1`, the call was inactive.

Turning to `O=C(N[C@H]1CN2CCC1CC2)c1cc2ccoc2cn1`, the compound was classed as inactive.

As for `O=S(=O)(O)C(F)(F)C(F)(F)C(F)(F)C(F)(F)C(F)(F)C(F)(F)F`, the result was inactive.

As for `COc1ccc(O)c(C(C)(C)C)c1`, the call was inactive.

For `Cc1ccccc1[N+](=O)[O-]`, the outcome was inactive.

As for `CCOC(=O)C(O)(c1ccc(Cl)cc1)c1ccc(Cl)cc1`, the compound was classed as inactive.

Regarding `Oc1ccc(Cl)cc1Cl`, the compound was classed as inactive.

Read-out in another experiment: sulfotransferase 2A1 (SULT2A1), SULT2A1 (gene 6822)
The experiment can be described thus: LTEA_HepaRG_SULT2A1: Life Technologies and Expression Analysis (LTEA) Assay for sulfotransferase 2A1 (SULT2A1) using HepaRG (AID 2283531). The settings on record: mRNA level, 48 h; actives raise or lower the signal. A digest of the protocol:
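Differentiated human HepaRG cells in serum-free induction medium were exposed for 48 h to eight half-log concentrations (top 100 uM, 0.5% DMSO). SULT2A1 mRNA was measured by qRT-PCR, normalized to ACTB, GAPDH and POLR2A, and fitted bidirectionally against DMSO.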
`Clc1ccc(C(Cl)(Cl)Cl)cc1`: the compound was classed as inactive.

For the compound `CCCCCCCCCc1ccc(O)cc1`, the compound was classed as inactive.

With `NS(=O)(=O)C(F)(F)C(F)(F)C(F)(F)C(F)(F)C(F)(F)C(F)(F)C(F)(F)C(F)(F)F`, the AC50 is 13.1 µM (active).

For `CC(C)(O)C(=O)Nc1ccc([N+](=O)[O-])c(C(F)(F)F)c1`, the outcome was inactive.

As to `O=C(O)C(F)(F)C(F)(F)C(F)(F)C(F)(F)C(F)(F)F`, the compound was classed as inactive.

For the compound `O=S(=O)(O)C(F)(F)C(F)(F)C(F)(F)C(F)(F)F`, the call was inactive.

Regarding `ClC1=C(Cl)[C@]2(Cl)[C@@H]3[C@H]4C[C@H]([C@@H]5O[C@H]45)[C@@H]3[C@@]1(Cl)C2(Cl)Cl`, the compound was classed as inactive.

Turning to `Cc1cc2c3c(c1)C(c1ccccc1)=N[C@@H](NC(=O)c1ccncc1)C(=O)N3CC2`, the compound was classed as inactive.

Turning to `N#Cc1ccc(N(CC(N)=O)CC(F)(F)F)cc1C(F)(F)F`, the call was inactive.

For the compound `Cc1ccc(O)c(C)c1`, the compound was classed as inactive.

For `CCCN(CCC)N=O`, the result was inactive.

For `CN(C)c1nc(=O)n(C2CCCCC2)c(=O)n1C`, the compound was called inactive.

For `COS(=O)(=O)OC`, the compound was called inactive.

For `CCCCCCOC(=O)c1ccccc1C(=O)OCCCCCC`, the compound was classed as inactive.

For the compound `O=C(O)C(F)(F)C(F)(F)C(F)(F)C(F)(F)C(F)(F)C(F)(F)C(F)(F)C(F)(F)C(F)(F)F`, the AC50 is 35.7 µM (active).

As for `CO/C=C(/C(=O)OC)c1ccccc1COc1cccc(C(F)(F)F)n1`, the AC50 is 21.5 µM (active).

As for `O=NN(c1ccccc1)c1ccccc1`, the call was inactive.

For the compound `CCC(C)(CC)c1cc(NC(=O)c2c(OC)cccc2OC)on1`, the result was inactive.

Turning to `CC#Cc1cc(C)nc(Nc2ccccc2)n1`, the AC50 is 5.75 µM (active).

For the compound `C[C@]12CCC(=O)C=C1CC[C@@H]1[C@@H]2CC[C@@]2(C)[C@H]1CC[C@]2(C)O`, the compound was called inactive.

As for `ClC1=C(Cl)[C@]2(Cl)[C@@H]3[C@@H]4C[C@@H]([C@H]5O[C@@H]45)[C@@H]3[C@@]1(Cl)C2(Cl)Cl`, the compound was classed as inactive.

As to `CCOP(=S)(OCC)SCSC(C)(C)C`, the AC50 was 10.4 µM (active).

On to `CCC(=O)O[C@H]1CC[C@H]2[C@@H]3CCC4=CC(=O)CC[C@]4(C)[C@H]3CC[C@]12C`, for which the outcome was inactive.

For the compound `CC(c1ccc(O)cc1)(c1ccc(O)cc1)c1ccc(O)cc1`, the AC50 is 84 µM (active).

As for `CCNc1nc(NC(C)C)nc(SC)n1`, the call was inactive.

Take `O=C(N[C@H]1CN2CCC1CC2)c1cc2ccoc2cn1`: the compound was classed as inactive.

In the case of `O=S(=O)(O)C(F)(F)C(F)(F)C(F)(F)C(F)(F)C(F)(F)C(F)(F)F`, the result was inactive.

With `COc1ccc(O)c(C(C)(C)C)c1`, the call was inactive.

Take `Cc1ccccc1[N+](=O)[O-]`: the outcome was inactive.

On to `CCOC(=O)C(O)(c1ccc(Cl)cc1)c1ccc(Cl)cc1`, for which the result was inactive.

Turning to `Oc1ccc(Cl)cc1Cl`, the outcome was inactive.

For the origin of these results see PubChem BioAssay (EPA / NIEHS).
